# Source: PubChem BioAssay (NCATS)
# Results filed as inconclusive are left out. Active and inactive are the calls of the source. Calls follow the shape of the dose curve; as a rule, active = well fitted curve in the direction sought with a large enough effect; inconclusive = small, poorly fitted or top-dose-only effect, or another doubt; inactive = no such curve, though single readings can be large; an effect the other way counts as inactive or inconclusive.
# Legend:
# [1] = qHTS of pediatric cancer cell lines to identify multiple opportunities for drug repurposing: Primary screen for TC32 cells (AID 1347089); also: nearly all actives have a fitted effect of over 60% in size; also: potency is read from the fitted curve at half-maximal effect
# Outline: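 A viability screen of TC32 cells was run over 48 h, with primary MIPE doses spanning 0.78 nM–46 µM and NPC doses 0.59 nM–46 µM. ATP luminescence (CellTiter-Glo) served as the read-out.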
# [2] = qHTS of pediatric cancer cell lines to identify multiple opportunities for drug repurposing: Primary screen for SJ-GBM2 cells (AID 1347091); also: potency is read from the fitted curve at half-maximal effect
# Outline: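 Cell viability, CellTiter-Glo luminescence; 500-1,000 cells/well, 8- or 11-point titration, 48 h compound exposure at 37 degrees C, 5% CO2. Controls: DMSO neutral, bortezomib 2.3 µM final as positive.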
# [3] = qHTS of pediatric cancer cell lines to identify multiple opportunities for drug repurposing: Primary screen for A673 cells (AID 1347092); also: nearly all actives have a fitted effect of over 45% in size; also: potency is read from the fitted curve at half-maximal effect
# Outline: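 Titration-based qHTS on A673 cells: MIPE compounds spanned 11 points (0.78 nM to 46 µM final), NPC compounds 8 points (0.59 nM to 46 µM final). Viability after 48 h was measured by ATP luminescence.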
# [4] = qHTS of pediatric cancer cell lines to identify multiple opportunities for drug repurposing: Primary screen for SK-N-MC cells (AID 1347093); also: potency is read from the fitted curve at half-maximal effect
# Outline: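 Metabolically active cells were quantified by ATP-dependent luminescence (CellTiter-Glo, 15 min at room temperature) following 48 h treatment. Cells had been plated at 500-1,000 per well and settled for 5 h beforehand.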
# [5] = qHTS of pediatric cancer cell lines to identify multiple opportunities for drug repurposing: Primary screen for BT-37 cells (AID 1347094); also: potency is read from the fitted curve at half-maximal effect
# Outline: (§1)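 ATP-based luminescence (CellTiter-Glo) quantifies viability after a 48-hour exposure. Compounds are dosed across 8 or 11 final concentrations; DMSO and 2.3 µM bortezomib serve as controls.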
# [6] = qHTS of pediatric cancer cell lines to identify multiple opportunities for drug repurposing: Primary screen for NB-EBc1 cells (AID 1347095); also: potency is read from the fitted curve at half-maximal effect
# Outline: as §1
# [7] = qHTS of pediatric cancer cell lines to identify multiple opportunities for drug repurposing: Primary screen for Saos-2 cells (AID 1347097); also: nearly all actives have a fitted effect of over 40% in size; also: potency is read from the fitted curve at half-maximal effect
# Outline: as §1
# [8] = qHTS of pediatric cancer cell lines to identify multiple opportunities for drug repurposing: Primary screen for SK-N-SH cells (AID 1347098); also: nearly all actives have a fitted effect of over 65% in size; also: potency is read from the fitted curve at half-maximal effect
# Outline: (§2)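 Cells (500-1,000/well) rested 5 h, then received compounds for 48 h; metabolically active cells were measured by CellTiter-Glo luminescence. Final concentrations spanned up to 46 µM (MIPE, 11-point) or 0.59 nM-46 µM (NPC, 8-point) in primary screens, 11-point in follow-ups.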
# [9] = qHTS of pediatric cancer cell lines to identify multiple opportunities for drug repurposing: Primary screen for NB1643 cells (AID 1347099); also: nearly all actives have a fitted effect of over 50% in size; also: potency is read from the fitted curve at half-maximal effect
# Outline: as §1
# [10] = qHTS of pediatric cancer cell lines to identify multiple opportunities for drug repurposing: Primary screen for LAN-5 cells (AID 1347100); also: potency is read from the fitted curve at half-maximal effect
# Outline: as §2
# [11] = qHTS of pediatric cancer cell lines to identify multiple opportunities for drug repurposing: Primary screen for Rh18 cells (AID 1347102); also: nearly all actives have a fitted effect of over 65% in size; also: potency is read from the fitted curve at half-maximal effect
# Outline: as §2
# [12] = qHTS of pediatric cancer cell lines to identify multiple opportunities for drug repurposing: Primary screen for OHS-50 cells (AID 1347103); also: nearly all actives have a fitted effect of over 40% in size; also: potency is read from the fitted curve at half-maximal effect
# Outline: as §2
# [13] = qHTS of pediatric cancer cell lines to identify multiple opportunities for drug repurposing: Primary screen for RD cells (AID 1347104); also: nearly all actives have a fitted effect of over 55% in size; also: potency is read from the fitted curve at half-maximal effect
# Outline: as §1
# [14] = qHTS of pediatric cancer cell lines to identify multiple opportunities for drug repurposing: Primary screen for MG 63 (6-TG R) cells (AID 1347105); also: nearly all actives have a fitted effect of over 50% in size; also: potency is read from the fitted curve at half-maximal effect
# Outline: as §1
# [15] = qHTS of pediatric cancer cell lines to identify multiple opportunities for drug repurposing: Primary screen for BT-12 cells (AID 1347101); also: nearly all actives have a fitted effect of over 25% in size; also: potency is read from the fitted curve at half-maximal effect
# Outline: as §2
# [16] = qHTS of pediatric cancer cell lines to identify multiple opportunities for drug repurposing: Primary screen for control Hh wild type fibroblast cells (AID 1347106);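 also: series mostly up to about 46 µM; a drop in luminescence marks cytotoxicity and a rise apparent proliferation; nearly all actives have a fitted effect of over 55% in size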
# Outline: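 Viability after 48 h compound treatment at 37C, 500-1,000 cells/well, read as ATP luminescence with CellTiter-Glo. Primary screens used 11-point (MIPE, 0.78 nM-46 µM) or 8-point (NPC, 0.59 nM-46 µM) final concentrations; follow-up screens used 11-point dilutions.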
# [17] = qHTS of pediatric cancer cell lines to identify multiple opportunities for drug repurposing: Primary screen for U-2 OS cells (AID 1347096); also: nearly all actives have a fitted effect of over 50% in size; also: potency is read from the fitted curve at half-maximal effect
# Outline: as §2
Structure (SMILES),Potency [1],Potency [2],Potency [3],Potency [4],Potency [5],Potency [6],Potency [7],Potency [8],Potency [9],Potency [10],Potency [11],Potency [12],Potency [13],Potency [14],Potency [15],Potency [16],Potency [17]
CCn1nnc2c(N3CCOCC3)nc(-c3ccc(NC(=O)Nc4ccc(C(=O)N5CCN(C)CC5)cc4)cc3)nc21,0.0294 µM (active),46.9 nM (active),0.0935 µM (active),5.9 nM (active),0.0172 µM (active),0.743 µM (active),0.148 µM (active),8.57 µM (active),0.0743 µM (active),83.3 nM (active),0.0418 µM (active),0.0273 µM (active),0.0264 µM (active),46.9 nM (active),,,
C[C@@H](Oc1cc(-c2cnn(C3CCNCC3)c2)cnc1N)c1c(Cl)ccc(F)c1Cl,20.8 µM (active),74.3 nM (active),14.8 µM (active),2350 nM (active),,9.35 µM (active),9.35 µM (active),19.2 µM (active),3.72 µM (active),1050 nM (active),16.6 µM (active),2.43 µM (active),,18700 nM (active),24.3 µM (active),inactive,
CS(=O)(=O)N1CCN(Cc2cc3nc(-c4cccc5[nH]ncc45)nc(N4CCOCC4)c3s2)CC1,0.829 µM (active),372 nM (active),4.69 µM (active),41.8 nM (active),6.85 µM (active),0.833 µM (active),0.0526 µM (active),,0.833 µM (active),1050 nM (active),1.32 µM (active),0.0769 µM (active),1.05 µM (active),93.5 nM (active),,inactive,
COC(=O)Nc1nc2ccc(C(=O)c3ccc(F)cc3)cc2[nH]1,inactive,526 nM (active),0.59 µM (active),372 nM (active),,0.264 µM (active),0.526 µM (active),,,209 nM (active),inactive,0.968 µM (active),,590 nM (active),1.72 µM (active),inactive,inactive
C[C@H]1C[C@@H]2[C@@H]([C@@H](O)C[C@@]3(C)[C@H]2CC[C@]3(O)C(=O)CO)[C@@]2(C)C=CC(=O)C=C12,inactive,inactive,,,inactive,inactive,inactive,inactive,inactive,inactive,inactive,inactive,,inactive,inactive,,inactive
C=C1C(=CC=C2CCCC3(C)[C@@H]([C@H](C)C=CC=CC(O)(CC)CC)CC[C@@H]23)C[C@@H](O)C[C@@H]1O (stereo partly specified),inactive,20900 nM (active),18.7 µM (active),6620 nM (active),,18.7 µM (active),,,14.8 µM (active),14800 nM (active),inactive,24.3 µM (active),26.4 µM (active),inactive,,inactive,
COC(=O)C[C@](O)(CCCC(C)(C)O)C(=O)O[C@@H]1C(OC)=C[C@]23CCCN2CCc2cc4c(cc2[C@H]13)OCO4,inactive,inactive,inactive,,inactive,inactive,18.7 µM (active),inactive,,inactive,inactive,inactive,inactive,inactive,inactive,,inactive
COc1cc2c(Nc3ccc(NC(=O)c4ccccc4)cc3)ncnc2cc1OCCCN1CCOCC1,3.7 µM (active),5260 nM (active),14.8 µM (active),,30.6 µM (active),18.7 µM (active),,,26.4 µM (active),743 nM (active),,27.3 µM (active),33.2 µM (active),,,inactive,
N#Cc1c(O)c2c(-c3ccc(-c4ccccc4O)cc3)csc2[nH]c1=O,inactive,inactive,inactive,inactive,inactive,inactive,inactive,,,inactive,inactive,inactive,inactive,inactive,inactive,inactive,inactive
O=C(NCCCNc1nc(Nc2cccc(NC(=O)N3CCCC3)c2)ncc1I)c1cccs1,2.62 µM (active),,7.43 µM (active),1320 nM (active),24.3 µM (active),23.5 µM (active),3.32 µM (active),17.1 µM (active),11.8 µM (active),833 nM (active),,24.3 µM (active),16.6 µM (active),3720 nM (active),24.3 µM (active),,inactive
Cc1cn(-c2cc(NC(=O)c3ccc(C)c(Nc4nccc(-c5cccnc5)n4)c3)cc(C(F)(F)F)c2)cn1,inactive,,inactive,inactive,inactive,23.5 µM (active),inactive,inactive,inactive,inactive,inactive,inactive,,inactive,inactive,inactive,inactive
Cn1cc(-c2[nH]c3cc(NC(=O)[C@H](N)C4CCCCC4)cc4c3c2C=NNC4=O)cn1,2.62 µM (active),590 nM (active),5.9 µM (active),296 nM (active),,0.59 µM (active),4.69 µM (active),19.2 µM (active),,1480 nM (active),,1.22 µM (active),14.8 µM (active),,inactive,inactive,11.8 µM (active)
